Laboratory results taken from publication PMC13083723 (Patterns, 2026).
About 190 (3.5%) of roughly 5,400 compounds showed an effect of 50% or more. Many of the other results were omitted from the sample, so strong results are more common in it than they were.

Each compound was assayed on Vero-E6 (assay: primary screen, phospholipidosis by LipidTOX staining; higher = more effect of the substance). Conditions: 10 µM.
In short: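 Single-concentration screen at 10 μM, with DMSO 0.1 v/v % and amiodarone 10 μM as controls. Read-out is LipidTOX Red phospholipid staining, which tolerates aldehyde fixation, in Vero-E6 cells.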
Compound C[C@H](CCC(=O)O)[C@H]1CC[C@H]2[C@@H]3C[C@H](O)[C@@H]4C[C@H](O)CC[C@]4(C)[C@H]3CC[C@]12C has a result_ITMP of 1.59%.
NC(=O)[C@@H]1CC[C@@H]2CN1C(=O)N2OS(=O)(=O)[O-] gave a result_ITMP of -0.26%.
Cc1nc2ccc(Oc3ccc(F)cc3)cc2c(=O)n1C[C@H]1CCCN(C(C)C)C1 gave a result_ITMP of 56.3%.
In the case of Nc1nc(=O)c2c([nH]1)NCC(CNc1ccc(C(=O)N[C@@H](CCC(=O)[O-])C(=O)[O-])cc1)N2C=O (stereo partly shown), the result_ITMP is reported as -2.25%.
With Cc1c(CN(C)C(=O)/C=C/C2=CNC3=NC(=O)CCC3=C2)oc2ccccc12 the result_ITMP was -2.49%.
CCn1c2ccccc2c2cc(Nc3ccnc(NCCCN4CCOCC4)n3)ccc21 gave a result_ITMP of 57.6%.
CS(=O)(=O)c1ccc(-c2cn3ccccc3n2)cc1 was tested, and the result_ITMP was -2.12%.
With CC(C)CCC[C@@H](C)[C@H]1CC[C@H]2[C@@H]3CCC4=CC(=NO)CC[C@]4(C)[C@H]3CC[C@]12C the result_ITMP was -0.61%.
c1cc2c(cc1C1CCCCC1)c1c3n2CCNC3CCC1 (stereo not shown) was tested, and the result_ITMP was 84.2%.
In the case of C[C@@H]1CC[C@@]2(NC1)O[C@H]1C[C@H]3[C@@H]4CC=C5C[C@@H](O[C@@H]6O[C@H](CO)[C@@H](O[C@@H]7O[C@@H](C)[C@H](O)[C@@H](O)[C@H]7O)[C@H](O)[C@H]6O[C@@H]6O[C@@H](C)[C@H](O)[C@@H](O)[C@H]6O)CC[C@]5(C)[C@H]4CC[C@]3(C)[C@H]1[C@@H]2C, the result_ITMP is reported as -0.25%.
O=C(O)[C@@H](S)[C@@H](S)C(=O)O gave a result_ITMP of -5.93%.
CC1(COc2ccc3c(c2)ncn3-c2ccc3cccc(N4CCC(N)CC4)c3n2)COC1 gave a result_ITMP of 64.2%.
CCN(CC)CCOc1ccc2c(c1)C(=O)c1cc(OCCN(CC)CC)ccc1-2 gave a result_ITMP of 57.2%.
For CC1(C)CC[C@]2(NC(=O)C(C)(F)F)CC[C@]3(C)C(C(=O)C=C4[C@@]5(C)C=C(C#N)C(=O)C(C)(C)[C@@H]5CC[C@]43C)C2C1 (stereo partly shown), the result_ITMP was -22.1%.
CN1CCCC(CN2c3ccccc3Sc3ccccc32)C1 (stereo not shown) gave a result_ITMP of 42.2%.
With N=C(N)Nc1ccc2[nH]c3c(c2c1)C[C@@]1(O)C2Cc4ccc(O)c5c4[C@@]1(CCN2CC1CC1)[C@H]3O5 the result_ITMP was -0.46%.
COc1cc(N)c(Cl)cc1C(=O)OCCN1CCCCC1 showed a result_ITMP of -1.25%.
In the case of Nc1ccc(C(=O)[O-])c(O)c1, the result_ITMP is reported as -0.28%.
c1ccc(CNc2nc(NCc3ccccc3)c3ccccc3n2)cc1 showed a result_ITMP of 58.9%.
For COc1ccc(C(=O)c2c(C)n(CCN3CCOCC3)c3ccccc23)cc1, the result_ITMP was 0.58%.
In the case of CC1(C)S[C@@H]2[C@H](NC(=O)Cc3ccccc3)C(=O)N2[C@H]1C(=O)[O-], the result_ITMP is reported as -4.24%.
CCCCC[C@H](O)/C=C/[C@@H]1[C@H]2C/C(=C/CCCC(=O)[O-])O[C@H]2C[C@H]1O gave a result_ITMP of 0.37%.
CCN(CC)C(C)C(=O)c1ccccc1 (stereo not shown) showed a result_ITMP of -5.15%.
Work on CC1(C)S[C@@H]2[C@H](NC(=O)COc3ccccc3)C(=O)N2[C@H]1C(=O)[O-] yielded a result_ITMP of -2.47%.
O=c1nc[nH]c2c1cnn2[C@@H]1O[C@H](CO)[C@@H](O)[C@H]1O was tested, and the result_ITMP was 2.43%.
With Nc1ncnc2c1c(-c1cccc(OCc3ccccc3)c1)cn2[C@H]1C[C@@H](CN2CCC2)C1 the result_ITMP was 69.4%.
With CC[C@@]1(C2O[C@@H](C3O[C@@](O)(CO)[C@H](C)C[C@@H]3C)C[C@@H]2C)CC[C@H]([C@]2(C)CCC3(C[C@H](O)[C@@H](C)[C@@H]([C@H](C)[C@@H](OC)[C@H](C)C(=O)[O-])O3)O2)O1 (stereo partly shown) the result_ITMP was -2.43%.
For O=C(Nc1ccccc1)Nc1ccc(-c2ccc(C(=O)[C@@H]3CCC[C@H]3C(=O)O)cc2)cc1 [R4A_0000400_001 / SPE_K81614372], the result_ITMP was -1.59%.
In the case of O=C(NCCN1CCC2(CC1)C(=O)NCN2c1cccc(F)c1)c1ccc(F)c(F)c1, the result_ITMP is reported as 60.1%.
Work on COc1ccc(C(=O)/C(Cc2cc(OC)c(OC)c(OC)c2)=C(\C(=O)[O-])c2ccc3c(c2)OCO3)cc1 yielded a result_ITMP of -3.57%.
CNCCCC12CCC(c3ccccc31)c1ccccc12 was tested, and the result_ITMP was 107%.
CC(C)c1cc2c(cc1S(=O)(=O)O)[C@@]1(C)CCC[C@@](C)(C(=O)O)[C@@H]1CC2 showed a result_ITMP of -4.65%.
C[C@H](NC(=O)CCc1nc2ccccc2c(=O)[nH]1)c1ccccc1 [R4A_0003503_001 / SPE_A63444178] gave a result_ITMP of 0.66%.
CCSc1ccc2c(c1)N(CCCN1CCN(C)CC1)c1ccccc1S2 showed a result_ITMP of 59.1%.
O=C([O-])c1cc(/N=N/c2ccc(O)c(C(=O)[O-])c2)ccc1O gave a result_ITMP of -2.29%.
O=C(CCCN1CCC(O)(c2ccc(Cl)cc2)CC1)c1ccc(F)cc1 gave a result_ITMP of 3.22%.
CCOC(=O)OC(C)OC(=O)C1N2C(=O)C(NC(=O)[C@H](N)c3ccccc3)C2SC1(C)C (stereo partly shown) was tested, and the result_ITMP was -2.51%.
COc1ccc(COc2ccc(Cc3cnc(N)nc3N)cc2OC)cc1 showed a result_ITMP of -3.18%.
In the case of S=C(NC1CCCCC1)N1CCC(c2c[nH]cn2)CC1, the result_ITMP is reported as 1.61%.
For Nc1nc2c(c(N3CCNCC3)n1)CCC1=C2[C@@H]2CCCC[C@@H]2O1, the result_ITMP was 70.7%.
NCC(O)(CS(=O)(=O)O)c1ccc(Cl)cc1 (stereo not shown) was tested, and the result_ITMP was -4.58%.
In the case of O[C@H]1[C@H]2[C@H](O)CCCN2C[C@H]1O, the result_ITMP is reported as 0.57%.
For O=c1[n-]c(=O)n(Cl)c(=O)n1Cl, the result_ITMP was -11.2%.
COc1cc(C(=O)N2CCC(N3CCN(C)CC3)CC2)ccc1Nc1ncc2c(n1)N(C)c1ccccc1C(=O)N2C was tested, and the result_ITMP was 37.9%.
Work on C[C@@H](O[C@H]1OCCN(Cc2n[nH]c(=O)[nH]2)[C@H]1c1ccc(F)cc1)c1cc(C(F)(F)F)cc(C(F)(F)F)c1 yielded a result_ITMP of 2.55%.
For COc1cc2ncn(-c3cc(OCc4ccccc4C(F)(F)F)c(C(N)=O)s3)c2cc1OC, the result_ITMP was -2.1%.
In the case of O=C(O)CC/C=C\C[C@@H]1CO[C@H](c2ccccc2Cl)O[C@@H]1c1ccccc1O (racemic), the result_ITMP is reported as -1.11%.
CC(=O)Nc1ccc(NC(=S)NC(=O)c2ccc(C(C)(C)C)cc2)cc1 showed a result_ITMP of 2.55%.
Work on CCN(CC)CCOc1ccccc1C(=O)CCc1ccccc1 yielded a result_ITMP of 30.6%.
With CC(=O)O[C@@]12CO[C@@H]1C[C@H](O)[C@@]1(C)C(=O)[C@H](O)C3=C(C)[C@@H](O)C[C@@](O)([C@@H](OC(=O)c4ccccc4)[C@H]21)C3(C)C the result_ITMP was -5.35%.
CC1=C(/C=C/C(C)=C/C=C/C(C)=C/C(=O)O)C(C)(C)CCC1 [R4A_0003961_001 / SPE_K71879491] was tested, and the result_ITMP was 4.7%.
Compound CC(O)COC[C@H]1OC2O[C@H]3[C@H](O)[C@@H](O)C(O[C@H]4[C@H](O)[C@@H](O)C(O[C@H]5[C@H](O)[C@@H](O)C(O[C@H]6[C@H](O)[C@@H](O)C(O[C@H]7[C@H](O)[C@@H](O)C(O[C@H]8[C@H](O)[C@@H](O)C(O[C@H]1[C@H](O)[C@H]2O)O[C@@H]8COCC(C)O)O[C@@H]7COCC(C)O)O[C@@H]6COCC(C)O)O[C@@H]5COCC(C)O)O[C@@H]4COCC(C)O)O[C@@H]3COCC(C)O (stereo partly shown) has a result_ITMP of -3.69%.
In the case of C=CCN.ClCC1CO1 (stereo not shown), the result_ITMP is reported as -4.42%.
Work on CN1CCC(COc2cnc(-c3cccc(Cn4nc(-c5cccc(C#N)c5)ccc4=O)c3)nc2)CC1 yielded a result_ITMP of 2.15%.
For COc1cc(N)c(Cl)cc1C(=O)OCCCN1CCCCC1, the result_ITMP was 0.68%.
With COc1ccc2c3c([nH]c2c1)[C@H](CC(C)C)N1C(=O)[C@H](CCC(=O)OC(C)(C)C)NC(=O)[C@@H]1C3 the result_ITMP was -1.42%.
With COc1cc2c(Oc3ccc(NC(=O)C4(C(=O)Nc5ccc(F)cc5)CC4)cc3F)ccnc2cc1OCCCN1CCOCC1 the result_ITMP was 80.1%.
COc1cc2c(cc1O)C(CCc1ccc(Cl)cc1)N(C)CC2 (stereo not shown) was tested, and the result_ITMP was 64%.
With Cc1ccc(NC(=O)c2cccc(N(C)C)c2)cc1NC(=O)c1ccc(O)cc1 the result_ITMP was -6.05%.
In the case of CC[C@H]1[C@@H](O)[C@@H]2[C@H](CC[C@]3(C)[C@@H]([C@H](C)CCC(=O)O)CC[C@@H]23)[C@@]2(C)CC[C@@H](O)C[C@@H]12, the result_ITMP is reported as -0.78%.
CC[C@]1(O)C[C@@H]2C[N@@](CCc3c([nH]c4ccccc34)[C@@](C(=O)OC)(c3cc4c(cc3OC)N(C)[C@H]3[C@@](O)(C(=O)OC)[C@H](OC(C)=O)[C@]5(CC)C=CCN6CC[C@]43[C@@H]65)C2)C1 gave a result_ITMP of 8.57%.
With C[C@]12CC[C@H](O)CC1=CC[C@@H]1[C@@H]2CC[C@]2(C)C(c3cccnc3)=CC[C@@H]12 the result_ITMP was -5.26%.
Work on NC(N)=NCCNS(=O)(=O)c1cccc2cnccc12 yielded a result_ITMP of -3.17%.
In the case of O=C(O)c1ccc(CN2CCC(CN[C@@H]3C[C@H]3c3ccccc3)CC2)cc1, the result_ITMP is reported as -1.25%.
For CCCC[N+]1(C)[C@@H]2C[C@@H](OC(=O)[C@H](CO)c3ccccc3)C[C@H]1[C@@H]1O[C@@H]12 (stereo partly shown), the result_ITMP was -5.86%.
Compound NC[C@H]1O[C@H](O[C@H]2[C@H](O[C@@H]3O[C@H](CO)[C@@H](O)[C@H]3O)[C@@H](O)[C@H](N)C[C@@H]2N)[C@H](N)[C@@H](O)[C@@H]1O has a result_ITMP of -1.8%.
Cn1nccc1Nc1nccc(-c2ccn([C@H](CO)c3ccc(Cl)c(F)c3)c(=O)c2)n1 [R4A_0003897_001 / SPE_K86309810] was tested, and the result_ITMP was -3.82%.
For CC(=O)O.CC(=O)O.N.NC1CCCCC1.[Cl][Pt][Cl], the result_ITMP was -1.8%.
Compound CN(C)CCC=C1c2ccccc2C=Cc2ccccc21 has a result_ITMP of 71.1%.
For CC(CN(C)C)CN1c2ccccc2CCc2ccccc21 (stereo not shown), the result_ITMP was 34.6%.
COc1cc(N)c(Cl)cc1C(=O)NC1CN2CCC1CC2 (stereo not shown) was tested, and the result_ITMP was -9.6%.
Work on NC1(c2ccc(-c3nc4ccn5c(=O)[nH]nc5c4cc3-c3ccccc3)cc2)CCC1 yielded a result_ITMP of 87.1%.
For Clc1ccc(C2(c3ccc(-c4cn[nH]c4)cc3)CCNCC2)cc1, the result_ITMP was 96.9%.
Compound CC[C@]1(O)C[C@H]2C[N@](CCc3c([nH]c4ccccc34)[C@@](C(=O)OC)(c3cc4c(cc3OC)N(C)[C@H]3[C@@](O)(C(N)=O)[C@H](O)[C@]5(CC)C=CCN6CC[C@]43[C@@H]65)C2)C1 has a result_ITMP of 9.74%.
CCOC(=O)[C@H](C)C[C@@H](Cc1ccc(-c2ccccc2)cc1)NC(=O)CCC(=O)[O-] gave a result_ITMP of 0.47%.
For CCN(CC)CCCCN1c2ccccc2Oc2ccc(Cl)cc21, the result_ITMP was 69.7%.
